# Results: PubChem BioAssay AID1347071 (National Center for Advancing Translational Sciences (NCATS), 2019)
# Screen size: about 410,000 compounds; about 260 (0.063%) were called active. Roughly 2% stayed inconclusive and do not appear here. Calls come from the whole dose curve; as a rule, active = well fitted activation curve with a large enough effect; inconclusive = small, poorly fitted or top-dose-only effect; inactive = no such curve, though single readings can be large or run the other way. The entries come from a sample that favours actives as a whole. Entries that show only a call come without a potency.
# Assay: qHTS for compounds that reverse cellular toxicity of Amyloid beta (A-beta) peptide in yeast: Primary Screen; note: nearly all actives have a fitted effect of over 55% in size
# Conditions: yeast expressing A-beta42, growth rescue, OD600, 48 h; series mostly up to 46.1 µM
# Source text: The A-beta peptide is produced by the processing of the amyloid precursor protein (APP) by two proteases, beta and gamma secretases. […] A-beta42 is regarded as the most amyloidogenic form due to its hydrophobicity; however, precisely how A-beta42 induces neurotoxicity is unclear. To understand further this biology and its potential therapeutic implications for human neurodegenerative disease, a quantitative high-throughput screen for compounds that reverse the cellular toxicity of the A-beta peptide was developed. A yeast based screen was used because it recapitulates the salient feature of protein mis-folding disorder accurately. This cell-based phenotypic screen provides a significant, unbiased advantage by letting the compounds and models inform us which proteins or pathways are most relevant. The ideal chemical candidates would therefore have activity in both our primary yeast and secondary neuronal toxicity assays, as well as in mouse models. They will be valuable tools for dissecting diverse protein homeostasis pathologies and could potentially become the focus for future pre-clinical development. For this luminescence assay, inhibition of A-beta rescues the toxic effect in the yeast cell, resulting in increase of signals and the desired phenotype of "Activator". This screen is run against the Molecular Libraries Small Molecule Repository (MLSMR) and the NCGC Sytravon Library Collection.
# NIH Chemical Genomics Center [NCGC]
# NIH Molecular Libraries Probe Centers Network [MLPCN]
# Assay Submitter (PI): Susan Lindquist, Whitehead Institute, Massachusetts Institute of Technology
# [1] Vassar R,et al (1999). Beta-secretase cleavage of Alzheimer's amyloid precursor protein by the transmembrane aspartic protease BACE. Science. 286: 735-741.
# [2] Yan R, et al (1999). Membrane-anchored aspartyl protease with Alzheimer's disease beta-secretase activity. Nature. 402: 533-536.
# Two and a half microliter / well of yeast growth medium were dispensed in a 1536 assay plate. Compounds were pinned using the Kalypsys robotic system followed by addition of 2.5 uL / well yeast solution. The assay plates were incubated at 30 C. After 48 hr, the absorbance signal at 600 nm was obtained using the PerkinElmer ViewLux plate reader to assess yeast growth. The data was normalized to the positive control of an equimolar mixture of ferric chloride (FeCl3) and clioquinol and to the negative control DMSO.
# Potency is the fitted concentration of half-maximal effect.
row,Compound,Potency
1,COc1ccc(Cn2c(C(=O)O)c(CNCc3cccc(OC)c3)c3ccc(C)cc32)cc1,inactive
2,COc1cccc(-n2cc(C(=O)NCc3cccc(Cl)c3)c3ccccc3c2=O)c1,inactive
3,CCC(=O)Nc1ccccc1-c1nc2ccccc2n(CC(=O)Nc2ccc(C)c(C)c2)c1=O,inactive
4,CCCn1c2ccccc2c2cnn(CC(=O)N3CCCC(C(=O)OCC)C3)c(=O)c21 (stereo unspecified),inactive
5,COc1cc(CNCCSc2nnnn2C)ccc1OCc1ccc(Cl)cc1Cl,inactive
6,Cc1ccc(C)c(Nc2nnc(-c3ccc(C)c(S(=O)(=O)N4CCCCC4)c3)c3ccccc23)c1,inactive
7,COc1cccc(C(=O)NC2(C(F)(F)F)C(=O)Nc3c2c(=O)[nH]c(=O)n3-c2ccc(C)cc2)c1 (stereo unspecified),inactive
8,CCOc1ccccc1NC(=O)CSc1ncc(S(=O)(=O)c2ccc(C(C)(C)C)cc2)c(=O)[nH]1,inactive
9,COc1cccc(CNCc2c(C(=O)O)n(Cc3ccc(C)cc3)c3cc(C)ccc23)c1OC,inactive
10,COc1ccc(NC(=O)NC(C)c2c(-n3cccc3)sc(C)c2C)cc1OC (stereo unspecified),inactive
11,COc1ccc(-c2nc3ccccc3o2)cc1NC(=O)c1cc([N+](=O)[O-])ccc1N1CCOCC1,inactive
12,CCOc1ccc(CNC(=O)c2cc(=O)[nH]c3ccc(S(=O)(=O)N4CCCCC4)cc23)cc1,inactive
13,COc1ccc(CCNC(=O)c2cc3cccc4c3n2CC(C)S4)c(OC)c1OC (stereo unspecified),inactive
14,CCc1cc2c(cc3c(=O)n(CC(=O)NCc4cccc(Cl)c4)nc(CC)n32)s1,inactive
15,O=C(CSc1nnc(-c2ccccc2F)o1)Nc1cccc(C(F)(F)F)c1,inactive
16,CCOc1ccc(CNC(=O)c2cccc(Nc3nc4ccccc4n4nnnc34)c2)cc1OC,inactive
17,CCc1cccc(C)c1Nc1c(-c2ccc(N(C)C)cc2)nc2ncccn12,inactive
18,CCOC(=O)c1cc(NC(=O)c2ccc(F)cc2)c(=O)n2c1oc1ccccc12,inactive
19,CCCc1nc2c3ccccc3ccn2c1Cc1ccccc1C(F)(F)F,inactive
20,COc1ccc(-n2ccn(CC(=O)Nc3ccc(C)c(C)c3)c(=O)c2=O)cc1OC,inactive
21,COc1ccc(S(=O)(=O)c2cn(C)c3cc(N4CCCCC4)c(F)cc3c2=O)cc1,inactive

row,Compound,Potency
1,CCOc1ccc(-n2c(C)nc3c(cnn3-c3ccc(C)cc3)c2=O)cc1,inactive
2,FC(F)(F)c1ccccc1Cc1c(-c2ccccc2)nc2c3ccccc3ccn12,12.6 µM (active)
3,Cc1nn(CC(=O)NCCc2ccccc2)c(=O)c2c1sc1ccccc12,inactive
4,O=C(CSc1nccn1-c1ccc(F)cc1)Nc1cccc2ccccc12,inactive
5,COc1ccc(-c2cn3nc(N4CCCC(C(=O)NCCCOC(C)C)C4)sc3n2)cc1 (stereo unspecified),inactive
6,COc1ccc(Cn2ccn(CC(=O)Nc3cc(C)ccc3C)c(=O)c2=O)cc1,inactive
7,N#Cc1ccc(-c2nc3c(Cl)cc(C(F)(F)F)cn3c2Cc2ccccc2C(F)(F)F)cc1,inactive
8,O=C(Nc1c(C(=O)N2CCN(c3ccc(F)cc3)CC2)oc2ccccc12)c1ccco1,inactive
9,Cc1ccc(C)c(N2CCN(CCCNC(=O)Nc3ccc(Cl)cc3)CC2)c1,inactive
10,CC1CCCN(S(=O)(=O)c2ccc3[nH]c(=O)cc(C(=O)NCCc4ccc(Cl)cc4)c3c2)C1 (stereo unspecified),inactive
11,COCCN(Cc1ccco1)C(=O)Cn1ncc2c([nH]c3ccccc32)c1=O,inactive
12,Cc1ccc(-c2nc3ccccn3c2Nc2c(C)cccc2C)o1,inactive
13,CCOC(=O)c1ccc(NC(=O)c2c(NCc3cccc(OC)c3)sc3c2CCC3)cc1,inactive
14,CCCCCn1c(=O)[nH]c2cc(C(=O)NCCN(C)CCCC)ccc2c1=O,inactive
15,CCCCOC(=O)CSc1ncnc2sc3c(c12)CCC(C)C3 (stereo unspecified),inactive
16,CCOC(=O)C1CCN(c2csc3ccc(C)cc3c2=O)CC1,inactive
17,CC1=C(C(=O)Nc2ccccc2Cl)C(c2cccs2)n2ncnc2N1 (stereo unspecified),inactive
18,CC(C)S(=O)(=O)c1oc(-c2ccc(F)cc2)nc1S(=O)(=O)c1ccc(F)cc1,inactive
19,COc1ccc(CNC(=O)Cc2coc3ccc(C(C)C)cc23)cc1,inactive
20,COc1ccc2cc(CNc3ccc(OC)c(OC)c3)c(=O)n(CC(=O)Nc3ccccc3F)c2c1,inactive
21,CCCNc1ncnc2c1c(-c1ccccc1)cn2-c1ccc(OCC)cc1,inactive

row,Compound,Potency
1,COc1ccc(OC)c(-c2noc(N3CCN(c4cc(Cl)ccc4C)CC3)n2)c1,inactive
2,COc1ccc(NS(=O)(=O)c2cc3c4c(c2)CC(=O)N4CCC3)cc1Cl,inactive
3,CCOC(=O)c1ccc(N2C(=O)c3n[nH]c(-c4ccco4)c3C2c2ccc(O)cc2)cc1 (stereo unspecified),inactive
4,CC(Sc1oc(-c2ccco2)nc1S(=O)(=O)c1ccc(Br)cc1)c1ccccc1 (stereo unspecified),inactive
5,Cn1c(=O)n(Cc2c(F)cccc2Cl)c(=O)c2c1nc1n2CCN1c1ccc(F)cc1,inactive
6,CCCN(CCC)C(=O)C1CCCN(c2ncnc3c2nc2n3CCCCC2)C1 (stereo unspecified),inactive
7,CCOCCCn1c(SCC(=O)Nc2ccc(CC)cc2)nc2ccccc2c1=O,inactive
8,CCS(=O)(=O)N1CCc2cc(C(=O)NCc3ccc(OC)cc3)ccc21,inactive
9,CCC(=O)N1c2ccccc2CC1C(=O)N1CCN(c2ccccc2)CC1 (stereo unspecified),inactive
10,O=S(=O)(Nc1ccc2nc(-c3cccc(Cl)c3)oc2c1)c1ccccc1,inactive
11,Cc1ccc2nc(COc3cccc(NC(=O)c4cccc(Cl)c4)c3)cc(=O)n2c1,inactive
12,COc1ccc(OC)c(CCNC(=O)CCCn2c(=O)c3cccn3c3cccnc32)c1,inactive
13,Cc1nn(-c2ccc(F)cc2)c(-n2cccc2)c1C(=O)N1CCN(c2ccccc2)CC1,inactive
14,Cn1c(=O)cc(OCC(=O)N2CCN(c3ccccc3)CC2)c2ccccc21,inactive
15,Cc1ccc(Cl)cc1N1CCN(C(=O)c2cccn3c(=O)c4cc(Cl)ccc4nc23)CC1,inactive
16,O=C(NC1CCCCC1)c1ccc2c(c1)N(Cc1ccc(Cl)cc1)C(=O)c1ccccc1S2=O (stereo unspecified),inactive
17,CCOC(=O)c1nnn(CC(=O)NC(=O)Nc2ccccc2F)c1C(=O)OCC,inactive
18,COCCn1c(SCC(=O)c2cc(C)ccc2C)nc2cc(C(=O)NC3CCCC3)ccc2c1=O,inactive
19,COc1cc2c(cc1OC)C(COc1ccc(F)cc1)N(C(=O)c1ccccc1F)CC2 (stereo unspecified),inactive
